# Hit rate of the full screen: of about 340,000 compounds, about 1,000 (0.29%) were called active. No stated cut-off is given here; in the data, inconclusive means inhibition above about 29% without an active follow-up result; inactive means below that. These entries were drawn from the full list. Potency and affinity values are given separately.
# Target: Genome polyprotein (Dengue virus type 2 (strain 16681-PDK53)) (UniProt P29991)
# Assay: flavivirus cap methylation enzyme inhibition – biochemical, confirmation dose response, primary screen (AID 588689)
# Conditions: Dengue-2 NS5 methyltransferase capping enzyme assay, at 25 µM, stronger effect = higher value
# Chain of Genome polyprotein (Dengue virus type 2 (strain 16681-PDK53)) (P29991 whole entry, looked up): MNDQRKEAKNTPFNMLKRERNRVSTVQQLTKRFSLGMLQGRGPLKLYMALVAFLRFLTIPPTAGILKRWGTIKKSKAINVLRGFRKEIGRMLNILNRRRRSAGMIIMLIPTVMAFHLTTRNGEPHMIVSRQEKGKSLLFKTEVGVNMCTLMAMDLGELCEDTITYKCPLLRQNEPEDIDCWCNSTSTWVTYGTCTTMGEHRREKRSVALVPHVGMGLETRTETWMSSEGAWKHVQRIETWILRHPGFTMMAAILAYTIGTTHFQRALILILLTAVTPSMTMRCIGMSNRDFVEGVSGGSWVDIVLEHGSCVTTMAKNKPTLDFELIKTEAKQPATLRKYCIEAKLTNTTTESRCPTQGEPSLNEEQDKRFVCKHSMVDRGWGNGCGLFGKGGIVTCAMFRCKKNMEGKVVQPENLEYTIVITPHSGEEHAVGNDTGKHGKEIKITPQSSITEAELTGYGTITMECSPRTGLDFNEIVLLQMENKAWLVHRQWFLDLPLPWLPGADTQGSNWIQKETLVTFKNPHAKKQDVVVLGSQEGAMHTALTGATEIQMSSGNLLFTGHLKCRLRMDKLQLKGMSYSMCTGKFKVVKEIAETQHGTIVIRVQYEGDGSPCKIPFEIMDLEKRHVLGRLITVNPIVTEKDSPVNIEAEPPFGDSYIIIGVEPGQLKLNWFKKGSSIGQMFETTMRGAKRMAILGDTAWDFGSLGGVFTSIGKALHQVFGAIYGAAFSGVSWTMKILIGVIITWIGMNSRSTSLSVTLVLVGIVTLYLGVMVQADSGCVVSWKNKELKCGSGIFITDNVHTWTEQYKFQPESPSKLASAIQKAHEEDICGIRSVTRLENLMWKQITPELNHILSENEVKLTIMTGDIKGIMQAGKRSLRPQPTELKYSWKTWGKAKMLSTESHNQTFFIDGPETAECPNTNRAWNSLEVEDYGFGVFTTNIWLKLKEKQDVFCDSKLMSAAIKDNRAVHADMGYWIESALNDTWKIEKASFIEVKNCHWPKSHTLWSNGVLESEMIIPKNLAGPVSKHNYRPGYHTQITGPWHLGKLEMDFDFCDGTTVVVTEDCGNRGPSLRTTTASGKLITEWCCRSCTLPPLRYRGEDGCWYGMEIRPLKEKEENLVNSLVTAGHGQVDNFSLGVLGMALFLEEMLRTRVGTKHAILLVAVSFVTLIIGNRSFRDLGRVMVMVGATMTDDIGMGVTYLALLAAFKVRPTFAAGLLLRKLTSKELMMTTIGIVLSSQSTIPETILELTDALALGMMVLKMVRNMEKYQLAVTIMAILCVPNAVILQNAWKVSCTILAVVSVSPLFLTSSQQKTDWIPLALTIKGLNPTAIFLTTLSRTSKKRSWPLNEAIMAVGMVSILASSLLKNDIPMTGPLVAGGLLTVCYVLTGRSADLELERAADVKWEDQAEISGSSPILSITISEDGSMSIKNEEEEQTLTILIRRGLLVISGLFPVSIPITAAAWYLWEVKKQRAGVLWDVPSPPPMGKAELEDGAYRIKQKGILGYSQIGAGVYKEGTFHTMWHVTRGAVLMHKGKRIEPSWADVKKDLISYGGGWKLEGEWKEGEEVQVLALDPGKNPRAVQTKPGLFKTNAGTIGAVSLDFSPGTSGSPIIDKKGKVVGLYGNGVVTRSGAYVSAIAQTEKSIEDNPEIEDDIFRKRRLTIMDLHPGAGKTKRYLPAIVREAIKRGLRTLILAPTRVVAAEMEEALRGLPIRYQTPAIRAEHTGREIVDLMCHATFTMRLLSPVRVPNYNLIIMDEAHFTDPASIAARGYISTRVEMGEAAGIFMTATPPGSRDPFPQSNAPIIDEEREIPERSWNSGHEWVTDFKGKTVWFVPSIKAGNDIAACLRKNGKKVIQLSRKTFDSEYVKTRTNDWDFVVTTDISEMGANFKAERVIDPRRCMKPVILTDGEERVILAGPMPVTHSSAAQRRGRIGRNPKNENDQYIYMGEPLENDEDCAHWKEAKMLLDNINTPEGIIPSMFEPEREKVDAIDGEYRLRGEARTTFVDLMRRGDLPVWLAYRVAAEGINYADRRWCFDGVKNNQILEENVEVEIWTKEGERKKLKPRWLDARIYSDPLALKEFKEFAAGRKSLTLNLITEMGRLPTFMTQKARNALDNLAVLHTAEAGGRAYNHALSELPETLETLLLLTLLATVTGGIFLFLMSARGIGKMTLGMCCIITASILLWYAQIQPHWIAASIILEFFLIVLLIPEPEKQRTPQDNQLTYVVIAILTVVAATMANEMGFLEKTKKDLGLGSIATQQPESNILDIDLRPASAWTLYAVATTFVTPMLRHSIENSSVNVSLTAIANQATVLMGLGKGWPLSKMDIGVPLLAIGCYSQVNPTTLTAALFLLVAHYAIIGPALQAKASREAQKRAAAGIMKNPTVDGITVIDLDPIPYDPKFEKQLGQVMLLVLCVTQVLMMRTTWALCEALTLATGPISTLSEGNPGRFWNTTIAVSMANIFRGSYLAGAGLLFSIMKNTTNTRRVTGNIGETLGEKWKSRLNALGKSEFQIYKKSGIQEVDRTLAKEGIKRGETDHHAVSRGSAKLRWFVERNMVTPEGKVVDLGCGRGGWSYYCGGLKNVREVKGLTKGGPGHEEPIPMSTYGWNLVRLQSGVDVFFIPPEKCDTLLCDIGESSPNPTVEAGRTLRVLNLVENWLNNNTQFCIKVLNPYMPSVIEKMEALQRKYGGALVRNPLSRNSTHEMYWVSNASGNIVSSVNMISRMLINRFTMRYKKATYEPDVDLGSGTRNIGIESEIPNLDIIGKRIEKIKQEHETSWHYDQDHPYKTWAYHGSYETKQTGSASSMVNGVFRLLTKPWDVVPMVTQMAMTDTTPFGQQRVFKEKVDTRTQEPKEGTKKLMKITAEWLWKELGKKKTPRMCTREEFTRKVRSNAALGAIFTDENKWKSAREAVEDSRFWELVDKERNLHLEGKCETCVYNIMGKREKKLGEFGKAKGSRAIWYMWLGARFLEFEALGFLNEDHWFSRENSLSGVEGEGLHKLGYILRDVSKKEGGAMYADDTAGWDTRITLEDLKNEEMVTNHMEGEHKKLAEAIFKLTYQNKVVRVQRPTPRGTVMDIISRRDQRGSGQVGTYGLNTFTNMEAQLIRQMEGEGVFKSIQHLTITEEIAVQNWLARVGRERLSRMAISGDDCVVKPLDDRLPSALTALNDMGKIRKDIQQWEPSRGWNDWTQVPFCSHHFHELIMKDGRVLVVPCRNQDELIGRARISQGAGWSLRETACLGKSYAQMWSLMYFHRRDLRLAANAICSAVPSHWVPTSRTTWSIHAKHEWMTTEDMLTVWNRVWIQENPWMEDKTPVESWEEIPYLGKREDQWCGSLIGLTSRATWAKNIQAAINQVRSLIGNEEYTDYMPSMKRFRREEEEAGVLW
Structure (SMILES),inhibition,inhibition (measured here: pilot screen replicate inhibition) [%]
O=C(COC(=O)CSc1ccc([N+](=O)[O-])cc1)NCC1CCCO1 (stereo not drawn),5.91% (inactive),
Cc1cc(=O)n(C)c2ccccc12,-7.77% (inactive),
COc1ccc2c(c1)c1ccc3c(c1n2C)C(=O)C=CC3=O,5.87% (inactive),
Cc1ccc(C)c2c1c1ccccc1n2C,0.78% (inactive),
Cc1ccc2c(c1)c1ccc3c(c1n2C)C(=O)C=CC3=O,47.6% (inactive),
CCC(C)NC(=O)CCSCCC(=O)NC(C)CC (stereo not drawn),-4.42% (inactive),
CCCC(C)C(=O)Nc1ccc(S(N)(=O)=O)cc1 (stereo not drawn),-3.64% (inactive),
CCOC(=O)C1CCCN(S(=O)(=O)NC[C@H]2O[C@@H](n3cnc4c(N)ncnc43)[C@H](O)[C@@H]2O)C1 (stereo partly drawn),-8.6% (inactive),-4.29
Fc1cnc(N2CCc3ccccc32)nc1N1CCc2ccccc21,-0.68% (inactive),
O=C(O)c1ccc2c(c1)C(=O)N(N1C(=O)c3ccccc3C1=O)C2=O,5.13% (inactive),
Cc1cc(C(=O)O)ccc1-n1c(C)cc(C=C2C(=O)c3ccccc3C2=O)c1C,-19.9% (inactive),
Cc1ccc(C(=O)O)cc1-c1ccc(C=C2C(=O)c3ccccc3C2=O)o1,-0.73% (inactive),
Cc1ccc(C=C2C(=O)c3ccccc3C2=O)o1,1.92% (inactive),
O=C(O)c1ccc2c(c1)C(=O)N(Cc1ccco1)C2=O,5.56% (inactive),
O=C1C(=Cc2ccco2)C(=O)c2ccccc21,-4.01% (inactive),
COc1cc(COC(=O)c2cnc(C)cn2)c(OC)cc1Br,7.48% (inactive),
Cc1cc(Br)ccc1SCC(=O)OCC(=O)NCc1ccco1,13.5% (inactive),
COC(=O)CCC(=O)COc1ccccc1C#N,-1.61% (inactive),
Oc1ccc(N=Nc2ccc(Br)cc2)c(O)c1,7.83% (inactive),
O=S(=O)(O)c1cc(O)c(N=Nc2ccc(O)cc2O)c2ccccc12,22.4% (inactive),
CCOc1ccc(-n2c(=S)sc3c(=O)n(-c4ccccc4)c(SCC(=O)O)nc32)cc1,-5.28% (inactive),
CCOC(=O)CSc1nc2c(sc(=S)n2-c2ccc(OCC)cc2)c(=O)[nH]1,0% (inactive),
CC(C)N1C(=O)C(=O)N(CC(=O)N2c3ccccc3NC(=O)CC2C)C1=O (stereo not drawn),4.36% (inactive),
COCC(C)NC(=O)c1cc(-c2ccccc2OC)on1 (stereo not drawn),-5.61% (inactive),
CCOC(=O)C1=CN2CCCC[C@@H]2CC1=O,-4.81% (inactive),
CCOC(=O)C1=CN2CCC[C@H]2CC1=O,-9.17% (inactive),
Cc1ccc(S(=O)(=O)NCCC(=O)N2CCC(Cc3ccccc3)CC2)cc1,-2.89% (inactive),

# Source: PubChem BioAssay AID588689 (Southern Research Specialized Biocontainment Screening …, 2011)
